# Data taken from PubChem BioAssay AID1321 (The Scripps Research Institute Molecular Screening Center, 2008).
# Out of some 220,000 compounds screened, about 2,600 (1.2%) were called active. This excerpt belongs to a sample that is enriched for actives. Values without a mark were called inactive.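 The calls were made as follows: active = activation above the mean of all tested compounds plus 3 SD, set per screening run (cut at about 8.8% in these data); inactive = the rest.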
# Target: Wee1-like protein kinase (Homo sapiens) (UniProt P30291)
# Test: Wee1 degradation inhibitors, primary screen, cell-based, HeLa, Wee1K328M-luciferase, luminescence (AID 1321);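 also: cells exposed to compound for 20 h before luminescence read; 0% = DMSO alone and 100% = MG132 at 30 µM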
# Settings: HeLa Luc-Wee1K328M stability, at 5 µM, hits give high values, 100% = proteasome inhibitor MG132 effect
row,Compound,reporter increase
1,O=C(COc1ccccc1Cl)Nc1ccc(C(=O)c2ccc(C(=O)O)cc2)cc1,-1.08%
2,O=c1c(/C=N/O)coc2ccc(Cl)cc12,13.3% (active)
3,CSc1nnc(-c2ccc(C(F)(F)F)cn2)o1,-1.5%
4,COc1ccc(NC(=S)NCCNC(C)=O)cc1,0.16%
5,COc1ccc(-c2ccc(CNCCCN3CCOCC3)o2)cc1Cl,8.92% (active)
6,COC(=O)CN(C(=S)Nc1ccc(Cl)cc1)C1CC(=O)N(c2ccc(OC)cc2)C1=O (centres undefined),0.7%
7,O=C(O)c1cccnc1Sc1ncnc2sc3c(c12)CCC3,-1.76%
8,O=C(NCc1cccs1)C1CCN(S(=O)(=O)c2ccc(Cl)cc2)CC1,0.23%
9,COc1ccc(N2CCN(c3ccc([N+](=O)[O-])nc3)CC2)cc1,2.25%
10,Cn1ncc(Br)c1C(=O)NCc1cccs1,20.9% (active)
11,Cn1nc(C(F)(F)F)cc1C(=O)O,-1.44%
12,CSCCC(NS(=O)(=O)c1ccc2c(c1)oc(=O)n2C)C(=O)NCc1ccccc1 (centres undefined),5.59%
13,Cc1cccc(N(C)C(=O)c2cc3c(=O)[nH]c4ccc(C)cc4c3s2)c1,0.97%
14,COc1cc(/C=C2/C(=O)NN(c3ccc(F)cc3)C2=O)cc([N+](=O)[O-])c1O,-0.14%
15,Fc1ccc(COc2ccc(-c3nnco3)cc2)cc1,16.2% (active)
16,Nc1ccc(C(=O)NCc2ccccc2)cc1,2.22%
17,Cc1ccc(C(=O)NCC(=O)OCC(=O)Nc2cccc(S(=O)(=O)N3CCCC3)c2)cc1C,0.09%
18,CCCCC(CC)CNC(=O)CCCCn1c(=O)[nH]c2ccsc2c1=O (centres undefined),20% (active)
19,COc1cccc(N(CC(=O)Nc2cccc(N(C)S(C)(=O)=O)c2)S(C)(=O)=O)c1,-1.32%
20,CCCS(=O)(=O)N1CCCC(C(=O)N2CCN(c3ccccc3)CC2)C1 (centres undefined),-1.94%
21,CCC(C)(C)NC(=O)C(c1ccccn1)N(C(=O)c1csnn1)c1ccccc1 (centres undefined),1.04%
22,COc1ccc(-c2[nH]ncc2CN(C)Cc2cc(C)[nH]n2)c(F)c1,-2.83%

row,Compound,reporter increase
1,O=c1c2ccccc2nnn1CSc1nnnn1-c1ccccc1,9.56% (active)
2,C=CCOc1ccc(Cl)cc1CNCCCN1CCOCC1,-1.69%
3,Cc1cc(=O)[nH]c(SCC(=O)N2c3ccccc3CC2C)n1 (centres undefined),-2.08%
4,CC(C)OC(=O)c1sc2nc3c(cc2c1N)C(=O)CCC3,11.6% (active)
5,CCOc1ccc(C2NC(=S)NC3=C2CCc2ccccc23)cc1 (centres undefined),3.12%
6,CN(C)CCCN(Cc1cc2cc3c(cc2[nH]c1=O)OCCO3)C(=O)NC1CCCCC1,-1.12%
7,CCCc1c(C(=O)O)cnn1-c1ccc(Cl)cc1,1.14%
8,CCOC(=O)COc1ccc([N+](=O)[O-])cc1,-1.98%
9,COc1ccc(NC(=O)c2cn(-c3ccccc3)nc2SC)cc1,-2.29%
10,CC(=O)Nc1ccc(/C=C/C(=O)c2ccccc2)cc1,1.71%
11,COc1ccc(NC(=S)NC2CCS(=O)(=O)C2)cc1 (centres undefined),4.7%
12,CCOc1ccccc1C(=O)NCc1ccco1,-0.54%
13,O=C(Nc1ccc2c(c1)OCCO2)c1ccoc1,2.96%
14,O=C(c1ccc(=O)oc1)N1CCC(C(O)(c2ccccc2)c2ccccc2)CC1,4.74%
15,COc1ccccc1-n1c(-c2cc(-c3ccco3)[nH]n2)n[nH]c1=S,2.11%
16,CN(CCN1CCOCC1)Cc1nc(-c2ccc3c(c2)OCO3)no1,1.41%
17,Cn1c(SCC(=O)Nc2ccc(Cl)cc2)nc(O)cc1=O,-2.26%
18,CC(=O)NCC(O)c1ccc([N+](=O)[O-])cc1 (centres undefined),-2.38%
19,O=C(CSc1nnc(-c2cccs2)n1Cc1ccccc1)N1CCc2ccccc2C1,9.02% (active)
20,O=C(NCCCNCc1ccccc1)c1ccc(/C=N/O)nc1,11.4% (active)
21,CCN(CCCNC(=O)CCn1c(=O)[nH]c2ccsc2c1=O)c1ccccc1,4.65%
22,Cc1ccsc1/C=N/n1c(=S)[nH]nc(C)c1=O,11.5% (active)

row,Compound,reporter increase
1,O=c1cc(CSc2ccccn2)nc(N2CCN(c3ccccc3)CC2)[nH]1,10.3% (active)
2,N#C/C(=C\c1ccc(-c2cccc([N+](=O)[O-])c2)o1)C(=O)NCCN1CCOCC1,9.19% (active)
3,CCCC(=O)Nc1nc2ccc(NC(=O)c3cccnc3)cc2s1,3.09%
4,CCOC(=O)c1cc(NC(=O)c2cccnc2)cc(C(=O)OCC)c1,-1.21%
5,CCOc1ccc(N2CC(C(=O)N/N=C/c3sccc3C)CC2=O)cc1 (centres undefined),-2.91%
6,COc1ccc(-c2csc(Nc3ccccn3)n2)cc1,0.98%
7,O=C(NCC1CCCO1)c1ccccc1-c1nc(-c2ccccc2Cl)no1 (centres undefined),-0.52%
8,Brc1ccc(-c2n(-c3ccccn3)c3ccccc3[n+]2-c2ccccn2)cc1,3.34%
9,CCOc1ccc(CNC(=O)C2CCC(=O)N2C2CCCC2)cc1OC (centres undefined),-2.75%
10,COc1ccc(C2c3ccc(O)cc3Oc3ncn(CCCO)c(=N)c32)cc1OC (centres undefined),2.84%
11,CCOC(=O)Cc1cc(=O)[nH]c(/N=C(\N)Nc2ccc(OC)cc2)n1,0.86%
12,COc1ccc(-c2nn(C)c(=O)c3ccccc23)cc1CNC(=O)C1CCCCC1,0.26%
13,CC(=O)NCc1ccc(S(=O)(=O)NC2CCN(Cc3ccccc3)CC2)cc1,0.4%
14,O=C(NCCCN1CCCCCC1)c1ccc(N2CCCC2=O)cc1,2.16%
15,CC(=O)N(OCc1ccc(OC(C)C)c(Cl)c1)C(C)=O,2.11%
16,CCCC(=O)Nc1nc2ccc(NC(=O)c3c(F)c(F)c(OC)c(F)c3F)cc2s1,10.8% (active)
17,CC(C)CN(CC(C)C)CC(O)CN(c1ccccc1)S(=O)(=O)c1ccccc1[N+](=O)[O-] (centres undefined),-0.95%
18,CN(CC(O)COc1ccc(S(=O)(=O)N2CCOCC2)cc1Cl)C1CCCCC1 (centres undefined),-3.05%
19,Cc1[nH][nH]c(=O)c1N=Nc1ccccc1,3.8%
20,O=c1cc(CSc2ccc(Cl)cc2)nc(N2CCOCC2)[nH]1,4.27%
